Consider 91 compounds from PubChem BioAssay AID1986 (Sanford-Burnham Center for Chemical Genomics, 2009).

This experiment is described as follows: cell-free HIV fusion peptide-binding blockers – biochemical, uHTS, fluorescence dequenching, primary screen (AID 1986). To be noted: 30 min, stronger effect = higher value.
Where [1] appears, read: measured here: repeat confirmation average inhibition, at 18.6 µM.

A word on the inhibition: it is the relative decrease from the control value, in per cent.

In all, about 290,000 compounds went through this assay and about 890 (0.31%) were called active. No stated cut-off is given here; in the data, active means inhibition mostly above about 52% (no sharp cut-off); inactive means mostly below about 76%. The entries come from a sample that favours actives as a whole.

`COc1cc2c(cc1NC(=S)NC(=O)/C=C/c1ccc(OC)c(OC)c1)oc1ccccc12`: the inhibition (at 20 µM) was 1.2% (inactive). With `COc1ccccc1CN1C(=S)SC(C)(C)C1NO` (stereo not given), the inhibition (at 20 µM) is -0.5% (inactive). The same measure, in the same setting: for `COc1ccc(C(=O)C23CC4CC(C2)CC(C(=O)c2ccc(OC)cc2)(C4)C3)cc1` the value was -1.1% (inactive); for `COc1ccccc1C(=O)Nc1ccc(C2=NNC(=O)CC2C)cc1` (stereo not given), 1.5% (inactive); for `O=[N+]([O-])c1ccc(/C=C/C2=NN(c3ccccc3)C(c3ccco3)C2)o1` (stereo not given), 18.7% (inactive). Turning to `CN(C)c1ccc(/C=N/N(CCC#N)C2=NS(=O)(=O)c3ccccc32)cc1`, the inhibition is, setting by setting: (at 20 µM) 69.3% (active); under setting [1], 64.2%. The matching figures for `O=C1NN(c2ccccc2)C(=O)/C1=C\c1ccc(-c2cc([N+](=O)[O-])ccc2O)o1`: 53.6% (inactive) and 15%. As to `CC(C)(C)C(=O)NC(=S)Nc1ccccc1C(N)=O`, the inhibition (at 20 µM) is -0.3% (inactive). Same read-out and setting: with `Cc1ccc(/C=C(\C#N)C(=O)Nc2cccc3ncccc23)o1` the figure was 77.8% (active). Still for that read-out and setting: for `O=C1NN(c2ccccc2)C(=O)/C1=C/c1ccc(-c2ccc(Cl)c(C(=O)O)c2)o1` the value was 34.7% (inactive); for `Cc1ccc(/C=N/NC(=O)c2ccccc2OCc2cccc(Br)c2)o1`, -2.8% (inactive); for `C[n+]1ccc(/C=C/c2ccccc2O)c2ccccc21`, 1.2% (inactive). Same read-out and setting: with `CCCCCCn1ccc(=N)cc1` the figure was -2% (inactive); with `COc1cccc(/C=N/NC(=S)Nc2cccc(C(=O)O)c2)c1O`, 7.9% (inactive). Turning to `CSc1cccc(NC(=O)CCCOc2ccccc2)c1`, the inhibition (at 20 µM) was -0.1% (inactive).

For the compound `COc1cc(/C=C2/C(=N)N3N=C(C(C)C)SC3=NC2=O)ccc1OS(=O)(=O)c1ccccc1`, the inhibition (at 20 µM) was 22.3% (inactive). Still for that read-out and setting: for `CCSC1=NSC2=NC(=O)/C(=C\c3coc4ccccc4c3=O)C(=N)N12` the value was 89.7% (active); for `CCOc1cc2c(cc1C=O)OC(C)C2` (stereo not given), 0.9% (inactive).

As for `CCN(CC)C(=O)Cn1cc(S(=O)(=O)CC(=O)Nc2cc(OC)ccc2OC)c2ccccc21`, where the note is “at 20 µM”, the inhibition is -1.7% (inactive). For the compound `Cc1cccc(NS(=O)(=O)c2ccc3c(c2)oc(=O)n3C)c1C`, under “at 20 µM”, the inhibition is 2.3% (inactive). On the same count and under the same terms, with `COc1ccc(NS(=O)(=O)c2cccc(C(=O)Nc3ccccc3C(=O)O)c2)cc1` the figure was 19.7% (inactive); with `COCCN1C(=O)N(c2cccc(C)c2)C(=O)C1CC(=O)Nc1cc(OC)cc(OC)c1` (stereo not given), 0.1% (inactive). As for `CCCOc1cc(C)c(S(=O)(=O)n2ccc(C)n2)cc1C`, where the note is “at 20 µM”, the inhibition is 1% (inactive). Still for that read-out and setting: for `COc1ccccc1/C=C/C=C1\Oc2c(ccc(O)c2CN(C)C)C1=O` the value was 146% (inactive).

For the compound `CCN(CC)C(=O)Cn1cc(S(=O)(=O)CC(=O)Nc2ccccc2C)c2ccccc21`, the inhibition (at 20 µM) is 1.2% (inactive).

Consider `O=C(NCCCc1ccccc1)[C@@H]1Cc2ccccc2CN1`, for which the inhibition (at 20 µM) was -0.5% (inactive).

With `CCC(C)N1C(=O)/C(=C/c2c(NCCCOC(C)C)nc3c(C)cccn3c2=O)SC1=S` (stereo not given), the inhibition by setting is: (at 20 µM) 75.6% (active); under setting [1], 144%.

On to `O=C(Nc1cc(S(=O)(=O)N2CCOCC2)ccc1N1CCOCC1)c1cccc(S(=O)(=O)N2CCCCC2)c1`, for which, where the note is “at 20 µM”, the inhibition is 0.7% (inactive). Still for that read-out and setting: for `O=c1[nH]c2c(cc1CNCCN1CCOCC1)c(-c1cccc(F)c1)nn2-c1ccccc1` the value was -1.4% (inactive); for `O=C(NCc1ccccc1Cl)NCc1ccccc1Cl`, 1% (inactive). For the compound `CCCCCCCCCC[n+]1cccc(C(=O)N(CC)CC)c1`, the inhibition (at 20 µM) is 3% (inactive). Still for that read-out and setting: for `COc1cc2ccccc2cc1C(=O)NC(=S)Nc1cccc(C(=O)O)c1` the value was 58.8% (active); for `Cc1ccc(C(=O)/C=C/c2ccc(-c3ccc(C)cc3)o2)cc1`, 21.5% (inactive); for `Cc1ccc(/C=C2\SC(N3CCCC3)=NC2=O)cc1`, -0.9% (inactive). Same read-out and setting: for `COc1ccc(CNC(=O)Cn2nc(C(F)(F)F)cc2C)cc1` the value was -0.1% (inactive). As to `O=C(Nc1ccc([N+](=O)[O-])cc1)N1CCCCCC1`, the inhibition (at 20 µM) was -1.7% (inactive).

Consider `CCOC(=O)/C(C#N)=N/Nc1ccc(S(=O)(=O)N2CCc3ccccc32)cc1`, for which the inhibition (at 20 µM) was 5.4% (inactive). For `CCOC(=O)C1=C(C)N(CC)C(=S)NC1c1ccccc1OC(F)F` (stereo not given), the inhibition (at 20 µM) was -2% (inactive). The same measure, in the same setting: with `CC(C(=O)Nc1ccc(C(=O)O)c(O)c1)N1C(=O)/C(=C\c2ccco2)SC1=S` (stereo not given) the figure was 78.3% (active); with `O=C1/C(=C\c2ccco2)SC(=S)N1C1CCS(=O)(=O)C1` (stereo not given), 40.7% (inactive); with `Cc1cc(C)c2c(c1)NC(c1cc3c(cc1Br)OCO3)C1CC=CC21` (stereo not given), 7.4% (inactive). On the same count and under the same terms, with `COc1ccccc1NS(=O)(=O)c1cccc(NC(=O)Nc2ccccc2)c1` the figure was 1.4% (inactive).

On to `Cc1cc(/C=C2/C(=N)N3C(=NC2=O)SN=C3S(C)(=O)=O)c(C)n1-c1ccc(F)cc1`, for which the inhibition (at 20 µM) is 75.8% (inactive) and the inhibition under setting [1] was 45.6%. With `CCOc1cc(NC(=S)NCCCN2CCOCC2)c(OCC)cc1NC(=O)c1cccs1`, the inhibition (at 20 µM) was -2.2% (inactive). Still for that read-out and setting: for `Cc1cccn2c(=O)c(C=Nc3ccccc3)c(NCCO)nc12` the value was 0.3% (inactive); for `O=C(Nc1nc(-c2ccccc2)cs1)c1ccccc1F`, 0% (inactive).

Consider `CN(C)/C=c1\sc2c(C#N)cc(C(=O)c3ccc(Br)cc3)n2c1=O`, for which the inhibition (at 20 µM) was 3.8% (inactive).

In the case of `Oc1c(C=Nc2cccc3cccnc23)sc2ccccc12`, the inhibition runs as follows: (at 20 µM) 85.8% (active); under setting [1], 50.9%. The matching figures for `CC1CCN(Cc2c(O)ccc3c2O/C(=C\c2ccco2)C3=O)CC1`: 56.7% (active) and 90.4%. As for `CCOC(=O)c1c(C)[nH]c(C(=O)N/N=C/c2ccc(Br)cc2)c1C`, under “at 20 µM”, the inhibition was -1.7% (inactive). The same measure, in the same setting: with `N#C/C(=C\c1ccc(-c2nc3ccccc3s2)o1)C(N)=O` the figure was 2.1% (inactive). With `O=c1c2ccc([N+](=O)[O-])c3cccc(c32)c2nc3ccccc3n12`, the inhibition (at 20 µM) was 10.2% (inactive). Same read-out and setting: for `COc1ccccc1-n1c(C)nc2cc(C(=O)NCC3CCCO3)ccc21` (stereo not given) the value was 0.3% (inactive); for `O=C(O)c1cc(C(=O)O)cc(-c2ccc(/C=c3/sc4nc5ccccc5n4c3=O)o2)c1`, 63.3% (active).

As for `O=C(O)/C=C/c1cccc(NC(=O)Nc2ccc([N+](=O)[O-])cc2)c1`, the inhibition (at 20 µM) is 1.6% (inactive). For `CCN(CC)c1ccc(/C=C(/C#N)C(=O)NC(C)C)o1`, the inhibition (at 20 µM) was 113% (active).

Turning to `C=CCN1C=CC(=C/C=C(/C#N)C(=O)OCC)C=C1`, the inhibition (at 20 µM) was -0.9% (inactive). Take `Oc1ccc(Br)cc1Cn1nnc2ccccc21`: where the note is “at 20 µM”, the inhibition was -0.3% (inactive). The same measure, in the same setting: for `CC(/C=C1\SC(=S)N(NC(=O)c2ccc(C)cc2)C1=O)=C\c1ccccc1` the value was 6.4% (inactive); for `N#C/C(=C\c1ccc(C(=O)O)cc1)c1nc2sc3c(c2c(=O)[nH]1)CCCC3`, 103% (active). Still for that read-out and setting: with `CCN(CC)c1nc2c3c(nc4c(c3c1C#N)CC(=O)N4c1ccc(Cl)cc1)NC(C)=N2` the figure was 16.3% (inactive); with `CCOC(=O)N/N=C/c1ccc(OCCSc2ccc(Cl)cc2)c(OC)c1`, 6.5% (inactive); with `O=C(Nc1ccc(O)cc1C(=O)O)c1ccc2c(c1)C(=O)N(Cc1ccco1)C2=O`, 24.6% (inactive). On the same count and under the same terms, for `N#Cc1c(-c2cccc(Br)c2)cc(-c2ccco2)[nH]c1=O` the value was 81.5% (active); for `O=C(NCc1cc([N+](=O)[O-])ccc1O)c1cccc(NS(=O)(=O)c2ccccc2)c1`, 4% (inactive). As to `CC(C)P(=O)(Cc1cccc(C#N)c1)C(C)C`, the inhibition (at 20 µM) is 3.5% (inactive). `CCOC(=O)c1c(/N=C/C2=C(O)CCCC2=O)sc(C)c1C`: the inhibition (at 20 µM) was 52.3% (active). The same measure, in the same setting: with `CCOC(=O)C1=C(O)/C(=C/c2cc(OC)c(OC)c(OC)c2)SC1=Nc1ccc(OC)cc1` the figure was -0.4% (inactive). With `Cc1nc(=O)c(-c2ccccc2)c(C)n1CCCCCC(=O)O`, the inhibition (at 20 µM) is -2.3% (inactive). Still for that read-out and setting: for `Cc1ccc(S(=O)(=O)c2cc3c(=O)n4ccccc4nc3n(CCc3ccccc3)c2=N)cc1` the value was 25% (inactive); for `NS(=O)(=O)c1ccc(-c2ccc(C=C3C(=O)c4ccccc4C3=O)o2)cc1`, 1.7% (inactive).

Take `COC(=O)C1=C(C)N(C)C(=O)NC1c1c(OC)ccc2ccccc12` (stereo not given): the inhibition (at 20 µM) was -0.6% (inactive). In the case of `C/C(CC(=O)Nc1ccc(Cl)c(C(F)(F)F)c1)=N\NC(=O)c1cc2ccccc2cc1O`, the inhibition (at 20 µM) was 67.3% (active). The same measure, in the same setting: with `Cc1ccc(-n2c(=O)c3ccc(C(=O)NCc4ccco4)cc3n(Cc3ccccc3C#N)c2=O)cc1` the figure was -1.1% (inactive). Same read-out and setting: with `CC(=O)Nc1ccc(S(=O)(=O)N2CCN(S(=O)(=O)N3CCCCC3)CC2)cc1` the figure was 0.1% (inactive). `CCN(CC)S(=O)(=O)c1ccc(NC(=S)NC(=O)C2CCC2)cc1`: the inhibition (at 20 µM) was 0.1% (inactive). Same read-out and setting: with `O=C(Cc1cccs1)N/N=C/c1ccco1` the figure was 5% (inactive). Same read-out and setting: for `CC1=CC(=O)c2ccccc2C1=O` the value was -2.1% (inactive); for `CC(N=C(NS(=O)(=O)c1ccc(Cl)cc1)c1ccccc1)C(=O)O` (stereo not given), -0.1% (inactive); for `Cc1cccc(CN2CCN(c3nc4nonc4nc3NC3CC3)CC2)c1`, 6.4% (inactive). With `COC(=O)Cn1c(=NC(=O)c2ccc(S(=O)(=O)N3CCc4ccccc4C3)cc2)sc2cc(OC)ccc21`, the inhibition (at 20 µM) is -1.3% (inactive). On the same count and under the same terms, for `N#C/C(=C\c1ccc(N2CCOCC2)o1)c1nc2ccccc2[nH]1` the value was 48.3% (inactive); for `Clc1ccc(Cn2cc(/C=N/n3cnnc3)c3ccccc32)c(Cl)c1`, -3% (inactive); for `Cc1c(NC(=O)c2c(F)cccc2F)c(=O)n(-c2ccccc2)n1C`, 0.4% (inactive).

Turning to `Oc1c(Br)cc(/C=N/n2c(-c3ccccc3)n[nH]c2=S)c(O)c1Br`, where the note is “at 20 µM”, the inhibition was 53.2% (active). Still for that read-out and setting: for `NC(=O)NCc1cccc(Cl)c1` the value was 2.5% (inactive); for `O=C(N/N=C\c1ccc2c(c1)OCO2)c1ccc(Cn2cc(Br)c([N+](=O)[O-])n2)o1`, -2.8% (inactive). On the same count and under the same terms, with `Cc1ccc(-c2nn(CCC(=O)O)cc2/C=C\C(=O)c2ccc(Br)cc2)cc1` the figure was 48.6% (inactive).

Take `COc1cc(/C=C2\C(=O)ON=C2c2ccccc2)cc(Br)c1O`: the inhibition is 63.3% (active) (at 20 µM) and 106% under setting [1]. As for `Cc1cccc(NC(=O)c2ccc(NCCc3ccccc3)c([N+](=O)[O-])c2)c1`, the inhibition reads like this: (at 20 µM) 96.9% (active); under setting [1], 58.9%. Take `CCOc1cc(/C=C2\C(=O)ON=C2c2ccccc2)cc(Br)c1O`: the inhibition is, setting by setting: (at 20 µM) 69.6% (active); under setting [1], 108%.
